Source: PubChem BioAssay AID1259416 (Broad Institute, 2018)
“And” between values parts separate entries of the source, which are not always exact repeats. Equal entries are not always repeated. Out of some 69,000 compounds screened, about 2,600 (3.8%) were called active. No stated cut-off is given here; in the data, active means activity change below about -70% (passing the limit was not always enough); inconclusive means no clear call, values can overlap the other calls. Shown is part of a subset that was picked to be rich in actives. A structure can be active in one record and inactive in another.

assay: inhibitors of Toxoplasma growth in IFN-γ-primed hosts – cell-based, primary screen (AID 1259416); conditions: Toxoplasma gondii growth in IFN-gamma-treated host cells; stronger effect = lower value; concentration not given here;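 further: host cells are HeLa cells infected with Toxoplasma gondii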

Row | SMILES | activity change, negative = inhibition
1 | C[C@@H]1CCCCO[C@H](CN(C)Cc2ccc3c(c2)OCO3)[C@H](C)CN([C@@H](C)CO)C(=O)c2cc(NS(=O)(=O)c3cn(C)cn3)ccc2O1 | 11.5% (inactive)
2 | CCN1CCN(c2nc(-c3ccc(OC)cc3)nc3ccccc23)CC1 | -47.8% (inactive)
3 | COc1ccc(NS(=O)(=O)c2ccc(NC(=S)NC(=O)c3cccs3)cc2)nn1 | 1.98% (inactive)
4 | C[C@@H]1CN([C@H](C)CO)C(=O)c2cccc(NC(=O)c3ccc(-c4nccs4)cc3)c2O[C@@H]1CN(C)C(=O)Nc1ccc(C(F)(F)F)cc1 | -77.7% (active)
5 | COc1ccc(S(=O)(=O)CCNS(=O)(=O)N2CCCC(C)C2)cc1 (centres undefined) | 2.67% (inactive)
6 | O=C(CC1CC1)N1CC[C@@H]2[C@H](CO)Nc3ccc(-c4ccc(F)cc4)cc3[C@@H]21 | -30.6% (inactive)
7 | O=C1NCC(CN2CCOc3c(O)cc(-c4csc5ccccc45)cc3C2)O1 (centres undefined) | -76.2% (active)
8 | Cn1nc(C(=O)O)c2ccccc2c1=O | 58.7% (inactive)
9 | Cc1nc(-c2ccc(F)cc2)sc1-c1ccc(SCc2ccc(Br)cc2)nn1 | -0.254% (inactive)
10 | Cc1ccc(NC(=O)c2c(O)c3cccnc3n(-c3cccc(F)c3)c2=O)cc1F | 126% (inactive)
11 | O=C(CCC1(c2ccccc2)NC(=O)NC1=O)Nc1ccc(N2CCCCC2)c(F)c1 (centres undefined) | -25.7% (inactive)
12 | Cc1ccc(S(=O)(=O)Nc2ccc3c(c2)C(=O)N([C@@H](C)CO)C[C@@H](C)[C@H](CN(C)Cc2ccc(C(F)(F)F)cc2)O3)cc1 | -72.9% (active)
13 | Cc1ccc(C23CC4CC(CC(CN)(C4)C2)C3)cc1C | -89.5% (active)
14 | COc1ccc(OC)c(NC(=O)N2CCc3nc(-c4ccc(C)cc4)sc3C2)c1 | -112% (active)
15 | CCOc1cccc(CC(=O)N2CCc3c([nH]c4ccccc34)C2c2ccc(OC)cc2)c1OCC (centres undefined) | 213% (inactive)
16 | Cc1cc(NC(=O)CC2CCCCC2)n(-c2ncnc3c2cnn3-c2ccc(Cl)cc2)n1 | 16.1% (inactive)
17 | COc1cc(COC2CN(C(=O)c3csc(SC)n3)CC(=O)N(C(C)C)C2)cc(OC)c1 (centres undefined) | -6.26% (inactive)
18 | Cc1ccc(-c2nnn(CC(=O)N(CC(=O)NC(C)(C)C)c3ccc(C(C)C)cc3)n2)o1 | -40.3% (inactive)
19 | Cc1ncc(CN2CCC(Oc3cccc(C(=O)NCc4ccccc4)c3)CC2)s1 | -28.1% (inactive)
20 | Cc1[nH]c(/C=C2\C(=O)Nc3ccc(S(=O)(=O)Cc4c(Cl)cccc4Cl)cc32)c(C)c1C(=O)N1CCC[C@@H]1CN1CCCC1 | -79.5% (active) and -88.9% (active) and -63.2% (inactive)
21 | NC(=O)Cc1csc(NC(=O)c2ccc3nc(C(F)(F)F)[nH]c3c2)n1 | -8.79% (inactive)
22 | Cc1ccc(-c2nn(C(C)(C)C)c3ncnc(N)c23)cc1 | -84% (active) and -73.5% (active)

Row | SMILES | activity change, negative = inhibition
23 | Cc1cc(C(=O)N2CCCC(N(C)C)CC2)sc1C (centres undefined) | 8.26% (inactive)
24 | COc1ccc(S(=O)(=O)N2CCc3nc(-c4ccccc4)sc3C2)cc1OC | 62% (inactive)
25 | COc1ccc(S(=O)(=O)Nc2ccc3c(c2)C(=O)N([C@@H](C)CO)C[C@@H](C)[C@H](CN(C)Cc2ccc(C(F)(F)F)cc2)OCCCC[C@@H](C)O3)cc1 | -112% (active)
26 | Cc1ccc(CNC(=O)c2nc(Nc3ccc(C)cc3)c3ccccc3n2)cc1 | 40.8% (inactive)
27 | CC(C(=O)NCc1ccccc1F)N(c1ccccc1)S(C)(=O)=O (centres undefined) | 12.1% (inactive)
28 | Cc1nc2ccccc2c(=O)n1-c1cccc2ccccc12 | 0.633% (inactive)
29 | COc1cccc(-c2nc(C)c(-c3ccc(SCc4ccccc4)nn3)s2)c1 | -15.2% (inactive)
30 | Cc1cc(C)cc(C(=O)Nc2ccc(-c3nc(Cn4cc(C)cn4)c(C)o3)cc2)c1 | 2.92% (inactive)
31 | c1ccc(C2CCCN2Cc2ccc3occc3c2)nc1 (centres undefined) | 2.99% (inactive)
32 | O=C(Nc1cccnc1)c1cc2c(s1)-c1ccccc1CC2 | -101% (active)
33 | Cn1c(SCc2csc(C3CCCCC3)n2)nc2ccccc2c1=O | -80.1% (active)
34 | COc1cccc(CNC(=O)Nc2ccc(-c3nc(-c4cc(C)ccc4C)co3)cc2)c1 | -13% (inactive)
35 | O=C(CSc1nc2ccc(N3C(=O)c4ccccc4C3=O)cc2s1)N1CCOCC1 | 1.26% (inactive)
36 | COc1cccc(-c2cn[nH]c2C2CCCN2S(=O)(=O)c2ccc(Cl)cc2)c1 (centres undefined) | -31.9% (inactive)
37 | CC(=O)Nc1ccc(NC(=O)CSc2nnnn2C2CCCCC2)cc1 | 2.96% (inactive)
38 | Cc1nn(C)cc1-c1ccnc(NCC2CCN(Cc3ccccc3)C2)n1 (centres undefined) | -13.6% (inactive)
39 | CCCn1cc(C(=O)N(Cc2ccccn2)CC2CCCO2)c(C)n1 (centres undefined) | -1.25% (inactive)
40 | CO[C@@H]1CN(C)C(=O)c2cc(NC(C)=O)ccc2OC[C@H](C)N(C(=O)Cc2ccccn2)C[C@@H]1C | 163% (inactive)
41 | N#C[C@H]1N[C@H](CO)[C@H]1c1ccc(-c2cccc(F)c2)cc1 | 17.8% (inactive)
42 | C=CCC1(O)C(C)C(c2ccccc2)N(C)C(c2ccccc2)C1C (centres undefined) | -91.3% (active)
43 | CCn1c(=O)c(-c2nc(-c3ccc(F)c(Cl)c3)no2)c(O)c2ccccc21 | -48.5% (inactive)
44 | COc1ccc2c(c1)NC1(CCN(S(=O)(=O)c3c(C)nn(C)c3C)CC1)c1cccn1-2 | 1.37% (inactive)
